The values below come from PubChem BioAssay.

Experiment [1] can be described thus: E. coli DRC41 culture turbidity changes, primary screen, E. coli filamentation inducer project, strain DRC41, OD650, 48 h (AID 1152).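 Note: E. coli MC1000 strain DRC41 lacking acrAB efflux pump and sulA.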 As to conditions: E. coli DRC41 (acrAB sulA), higher = more signal, called active from +8 up or from −8 down.
Experiment [2] is described as follows: small-molecule binders of probe aLefty1, primary screen, biochemical, small-molecule microarray, 635/667 nm fluorescence (AID 1153).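 Note: score merges spot fluorescence with signal-to-noise ratio from the scanned slide images.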 As to conditions: higher = more signal.
Experiment [3] can be described thus: PSAC antagonists in infected red cells, primary screen, cell-based, P. falciparum Indochina, OD700, 1 h (AID 1154). As to conditions: P. falciparum Indochina infected RBC osmotic lysis, higher = more signal, called active from +8 up or from −8 down.
Experiment [4] can be described thus: PSAC antagonists in infected red cells, primary screen, cell-based, P. falciparum Indochina, OD700, 2 h (AID 1155).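 Note: lysis reports solute entry through the parasite surface anion channel PSAC; channel blockers reduce lysis of infected cells.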 The conditions noted are these: P. falciparum Indochina infected erythrocytes, osmotic lysis OD700; higher = more signal, called active from +8 up or from −8 down.
A short description of experiment [5]: osmotic lysis modulators in infected erythrocytes, primary screen, PSAC antagonist project, cell-based, P. falciparum Indochina, OD700, 3 h (AID 1156). As to conditions: higher = more signal, called active from +8 up or from −8 down.
Experiment [6] is described as follows: PSAC antagonists in infected red cells, primary screen, cell-based, P. falciparum Indochina, OD700, 18 h (AID 1157). As to conditions: P. falciparum Indochina infected erythrocytes, osmotic lysis OD700, 18 h; higher = more signal, called active from +8 up or from −8 down.
Experiment [7] is described as follows: modulators of S6 phosphorylation in cells, primary screen, cell-based, A549, cytoblot, luminescence, serum-stimulated (AID 1158).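 Note: serum-stimulated A549 lung adenocarcinoma cells; signal is phosphorylated S6 detected by cytoblot immunostaining with HRP secondary.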 The conditions noted are these: A549 phospho-S6 cytoblot, 5 h, higher = more signal.
For experiment [8], the target named is NADPH oxidase 2 (Homo sapiens) (UniProt P04839). Put plainly: NOX2-dependent H2O2 signal modulators, primary screen, NOX inhibitor project, cell-based, HEK293-NOX2, PMA-stimulated, Amplex Red fluorescence (AID 1159). Note: test concentration not given here. As to conditions: 45 min, higher = more signal, called active from +8 up or from −8 down.
The target of experiment [9] is NADPH oxidase 4 (Homo sapiens) (UniProt Q9NPH5). Nature of the experiment: NOX4-dependent H2O2 signal modulators, primary screen, NOX inhibitor project, cell-based, HEK293-NOX4, tetracycline-induced, Amplex Red fluorescence (AID 1160). As to conditions: 45 min, higher = more signal, called active from +8 up or from −8 down.
The target of experiment [10] is NADPH oxidase 5 (Homo sapiens) (UniProt Q96PH1). Put plainly: NOX5-dependent H2O2 signal modulators, primary screen, NOX inhibitor project, cell-based, HEK293-NOX5, Amplex Red fluorescence (AID 1161). As to conditions: HEK293-NOX5, ionomycin, 45 min, higher = more signal.
Experiment [11] in a line: A549 cell viability effects, profiling panel, calcein-AM fluorescence, 48 h, basal (AID 1162). Note: test concentration not given here. The conditions noted are these: higher = more signal.
A short description of experiment [12]: adipocyte viability effects, profiling panel, cell-based, 3T3-L1 adipocytes, calcein-AM fluorescence, 48 h, basal (AID 1163). Note: test concentration not given here. The conditions noted are these: 3T3-L1 adipocytes viability, higher = more signal.
A short description of experiment [13]: HepG2 cell viability effects, profiling panel, calcein-AM fluorescence, 48 h, basal (AID 1164). Note: test concentration not given here. As to conditions: higher = more signal.
A short description of experiment [14]: MM1S cell viability effects, profiling panel, calcein-AM fluorescence, 48 h, basal (AID 1165).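 Note: viability of MM1S multiple myeloma cells under basal unstimulated conditions; test concentration not given here.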 As to conditions: higher = more signal.
Experiment [15] can be described thus: basal RPMI8226 viability, no added stimulus, profiling panel, cell-based, calcein-AM fluorescence, 48 h, PK04 Diversity Set (AID 1166).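 Note: cells grown under basal conditions without added stimulus; test concentration not given here.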 The conditions noted are these: RPMI8226 myeloma viability, higher = more signal.
The nature of experiment [16]: basal HepG2 mitochondrial membrane potential changes, profiling panel, cell-based, JC-1 fluorescence, 24 h, 100 nL compound (AID 1167). Note: test concentration not given here. As to conditions: higher = more signal.
A short description of experiment [17]: basal 3T3-L1 adipocyte mitochondrial potential changes, profiling panel, cell-based, JC-1 fluorescence, 3T3-L1 adipocytes, 24 h, 100 nL compound (AID 1168). Note: test concentration not given here. As to conditions: JC-1 mitochondrial fluorescence, higher = more signal, called active from +8 up or from −8 down.
Experiment [18] can be described thus: basal RPMI8226 mitochondrial membrane potential changes, profiling panel, cell-based, JC-1 fluorescence, 24 h, 100 nL compound (AID 1169). Note: test concentration not given here. The conditions noted are these: RPMI8226 myeloma, JC-1 mitochondrial potential fluorescence, higher = more signal.
The nature of experiment [19]: basal MM1S mitochondrial membrane potential changes, profiling panel, cell-based, JC-1 fluorescence, 24 h, 100 nL compound (AID 1170). Note: test concentration not given here. As to conditions: higher = more signal.
Experiment [20] is described as follows: A549 lung cancer cell viability effects, profiling panel, resazurin fluorescence, 24 h, PK04 Diversity Set (AID 1171). Note: test concentration not given here. As to conditions: higher = more signal, called active from +8 up or from −8 down.

SMILES strings stand for the structures. The source made the active and inactive calls.

Chain of NADPH oxidase 4 (Homo sapiens) (Q9NPH5 whole entry, looked up): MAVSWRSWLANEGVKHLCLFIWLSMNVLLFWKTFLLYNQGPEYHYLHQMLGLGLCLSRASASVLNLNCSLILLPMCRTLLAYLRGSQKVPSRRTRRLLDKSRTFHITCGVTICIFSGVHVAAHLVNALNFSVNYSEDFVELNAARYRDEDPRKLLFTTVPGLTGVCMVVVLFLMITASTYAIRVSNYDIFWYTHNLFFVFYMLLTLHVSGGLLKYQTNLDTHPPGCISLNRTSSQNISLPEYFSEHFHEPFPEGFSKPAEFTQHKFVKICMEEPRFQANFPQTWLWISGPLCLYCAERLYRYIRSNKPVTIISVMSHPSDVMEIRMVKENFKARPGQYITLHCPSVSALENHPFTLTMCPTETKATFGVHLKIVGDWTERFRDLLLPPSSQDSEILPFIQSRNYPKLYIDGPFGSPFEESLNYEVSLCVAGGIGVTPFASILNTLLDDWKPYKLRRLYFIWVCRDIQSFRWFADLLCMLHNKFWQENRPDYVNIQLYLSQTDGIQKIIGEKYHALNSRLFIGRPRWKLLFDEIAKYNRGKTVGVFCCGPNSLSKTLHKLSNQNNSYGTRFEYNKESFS
Chain of NADPH oxidase 5 (Homo sapiens) (Q96PH1 whole entry, looked up): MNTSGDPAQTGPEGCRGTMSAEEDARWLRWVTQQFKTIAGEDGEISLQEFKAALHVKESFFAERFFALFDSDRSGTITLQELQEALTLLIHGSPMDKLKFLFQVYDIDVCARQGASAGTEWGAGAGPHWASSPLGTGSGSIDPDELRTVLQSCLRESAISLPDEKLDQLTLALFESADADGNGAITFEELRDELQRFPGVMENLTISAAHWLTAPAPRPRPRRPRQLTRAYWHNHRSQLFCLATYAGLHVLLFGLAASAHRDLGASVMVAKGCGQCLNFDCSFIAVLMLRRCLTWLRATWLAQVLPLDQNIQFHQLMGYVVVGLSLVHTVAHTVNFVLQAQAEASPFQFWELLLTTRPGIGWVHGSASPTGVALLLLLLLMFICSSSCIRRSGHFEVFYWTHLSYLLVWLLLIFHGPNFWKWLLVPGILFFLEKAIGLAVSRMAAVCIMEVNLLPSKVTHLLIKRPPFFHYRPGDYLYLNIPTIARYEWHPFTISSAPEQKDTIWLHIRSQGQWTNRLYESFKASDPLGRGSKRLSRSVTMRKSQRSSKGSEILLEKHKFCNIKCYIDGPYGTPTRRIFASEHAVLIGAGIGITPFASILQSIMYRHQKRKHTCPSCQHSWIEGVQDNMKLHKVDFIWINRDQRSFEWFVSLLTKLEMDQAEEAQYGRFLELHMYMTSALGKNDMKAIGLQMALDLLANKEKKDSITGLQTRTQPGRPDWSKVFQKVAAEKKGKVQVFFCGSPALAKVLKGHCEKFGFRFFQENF
Chain of NADPH oxidase 2 (Homo sapiens) (P04839 whole entry, looked up): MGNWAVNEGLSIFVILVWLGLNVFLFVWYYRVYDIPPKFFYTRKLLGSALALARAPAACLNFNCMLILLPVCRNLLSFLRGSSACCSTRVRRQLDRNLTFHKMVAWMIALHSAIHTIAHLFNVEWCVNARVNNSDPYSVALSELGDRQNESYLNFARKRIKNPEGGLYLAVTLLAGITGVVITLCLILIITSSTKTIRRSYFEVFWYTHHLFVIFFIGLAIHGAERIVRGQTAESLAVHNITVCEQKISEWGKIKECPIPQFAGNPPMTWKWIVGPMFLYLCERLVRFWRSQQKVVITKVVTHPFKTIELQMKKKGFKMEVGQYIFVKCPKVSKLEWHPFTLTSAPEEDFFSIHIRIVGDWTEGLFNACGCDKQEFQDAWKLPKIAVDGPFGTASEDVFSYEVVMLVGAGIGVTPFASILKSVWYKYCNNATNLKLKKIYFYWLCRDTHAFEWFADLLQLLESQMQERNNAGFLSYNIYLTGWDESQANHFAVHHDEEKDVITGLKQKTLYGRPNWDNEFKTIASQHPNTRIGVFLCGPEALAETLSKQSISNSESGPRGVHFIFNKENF

Take `C=C(/C(=C/C[C@@H](OC(C)=O)c1ccc(OCCO)cc1)c1cnc2ccccc2c1)C(C)C`: the z-score in experiment [1] is 1.14 (inactive); in experiment [3], 15.4 (active); in experiment [4] it was 2.26 (inactive); in experiment [5] it was 1.79 (inactive); in experiment [6], 0.97 (inactive); in experiment [7], 0.853. The z-score in [8] is -2.99 (inactive); in experiment [9] it was -0.926 (inactive); in experiment [10], -2.24; in experiment [11], 2.72; in experiment [12], 1.39; in [13] it was 1.25. The z-score in experiment [14] is -0.924; in [15], 0.559; in [16], 2.07; in experiment [17], -1.27 (inactive); in [18], -0.139; in experiment [19], -1.17. Further, the z-score in experiment [20] was 0.685 (inactive). This molecule also yielded a composite z-score in [2] of -0.342.

For `CC1(C)[C@@H]2CC(C(O)C3C=CC4C(=O)N(c5ccccc5)C(=O)C4N3Nc3ccccc3)=C[C@H]1C2` (stereo not given in full), the z-score in experiment [1] is -1.16 (inactive); in [3], 4.78 (inactive); in experiment [4] it was 0.741 (inactive); in [5], -0.343 (inactive); in [6], 1.29 (inactive); in [7] it was -1.04. The z-score was -1.47 (inactive) in experiment [8]; -2.94 (inactive) in [9]; -3.08 in experiment [10]; -1.66 in experiment [11]; -1.16 in experiment [12]; -1.16 in experiment [13]. Moreover, the z-score in experiment [14] was -0.528; in experiment [15] it was -0.209; in experiment [16], -1.79; in experiment [17] it was -1.46 (inactive); in [18], 0.263; in experiment [19], -0.527. The z-score in experiment [20] was -0.158 (inactive). For the same molecule, the composite z-score in experiment [2] is -0.012.

In the case of `[N-]=[N+]=NCc1ccccc1C[C@@]1(C(=O)NCC(O)CO)N=C(c2ccc(OCCCO)cc2)O[C@@H]1c1ccccc1N=[N+]=[N-]` (stereo not given in full), the z-score in [1] was 0.458 (inactive); in experiment [3], 30.8 (active); in experiment [4] it was 28.7 (active); in experiment [5] it was 1.29 (inactive); in experiment [6] it was 7.41 (inactive); in experiment [7], 0.345. The z-score in experiment [8] is -0.00841 (inactive); in experiment [9], 1.21 (inactive); in experiment [10], 0.427; in experiment [11] it was -2.46; in experiment [12], 0.223; in [13], -1.75. Besides, the z-score in experiment [14] was -2.92; in [15] it was -3.45; in experiment [16], -0.158; in experiment [17], -0.731 (inactive); in [18], -1.19; in [19], -0.999. Besides, the z-score in experiment [20] was -3.5 (inactive). Besides, in [2], the composite z-score turned out to be 0.668.

With `COCCOC(=O)N1C(=O)[C@@]2(c3ccccc31)[C@H](c1ccccc1OCCO)N1[C@H](c3ccccc3)[C@H](c3ccccc3)OC(=O)[C@H]1[C@@H]2C(=O)Nc1nc2ccccc2s1`, the z-score in experiment [1] was 1.57 (inactive); in experiment [3], 3.27 (inactive); in experiment [4], 2.77 (inactive); in experiment [5], 1.37 (inactive); in experiment [6], 1.84 (inactive); in [7], 0.59. Besides, the z-score was 1.39 (inactive) in experiment [8]; 1.41 (inactive) in [9]; 0.676 in [10]; -0.331 in experiment [11]; 0.0264 in experiment [12]; -0.271 in [13]. For the same molecule, the z-score in experiment [14] was -1.39; in experiment [15], -1.54; in experiment [16] it was -1.51; in experiment [17] it was 1.79 (inactive); in [18], -1.01; in experiment [19], -1.33. In experiment [20], the z-score was -1.02 (inactive). In experiment [2], the composite z-score worked out at 0.523.

Turning to `COCCOC(=O)N1C(=O)[C@@]2(c3cc(C#CCCO)ccc31)[C@H](C(=O)Nc1nc3ccccc3s1)[C@H]1C(=O)O[C@H](c3ccccc3)[C@H](c3ccccc3)N1[C@@H]2c1ccc(OCCO)cc1`, the z-score in [1] was 0.372 (inactive); in experiment [3], 4.19 (inactive); in experiment [4] it was 1.5 (inactive); in experiment [5] it was 0.708 (inactive); in experiment [6], 1.34 (inactive); in [7] it was -0.548. In addition, the z-score in [8] was 0.82 (inactive); in [9], 0.462 (inactive); in experiment [10], 1.37; in [11], -0.324; in experiment [12], -0.0713; in experiment [13], 0.555. The z-score in experiment [14] was -0.315; in experiment [15] it was -0.234; in experiment [16] it was -3.53; in [17] it was 0.823 (inactive); in experiment [18] it was -0.371; in experiment [19], -1.41. For the same molecule, the z-score in experiment [20] was 1.24 (inactive). Moreover, the composite z-score in [2] was found to be 0.352.

With `CCCCN1CC=CC23O[C@@H]4/C=C\CCC(C)OC(=O)C4[C@H]2C(=O)N(CCCCCO)[C@@H]3C1=O` (stereo not given in full), the z-score in experiment [1] is 0.119 (inactive); in experiment [3] it was 1.03 (inactive); in [4] it was -0.0101 (inactive); in experiment [5], -0.0712 (inactive); in [6], 0.406 (inactive); in experiment [7], 0.002. In addition, the z-score in experiment [8] is 0.395 (inactive); in experiment [9] it was -0.022 (inactive); in [10], 1.21; in experiment [11], -0.143; in [12], 0.0763; in [13], 0.478. Besides, the z-score in experiment [14] was 1.52; in [15], 0.096; in experiment [16], 0.241; in experiment [17], 0.9 (inactive); in experiment [18] it was 0.32; in [19] it was -0.133. For the same molecule, the z-score in [20] was 0.455 (inactive). This molecule came in with a composite z-score in [2] of -0.147.

On to `C=CCOC(=O)[C@@H]1[C@H]2C(=O)O[C@H](c3ccccc3)[C@H](c3ccccc3)N2[C@H](c2ccc(OCCOC(=O)[C@@H]3C[C@@H]4C(=O)N[C@@H](CCCC[N+](C)(C)C)C(=O)N4[C@@H]3c3cccc(OCCO)c3)cc2)[C@@]12C(=O)Nc1ccc(I)cc12`, for which the z-score in experiment [1] was -0.537 (inactive); in experiment [3], 2.82 (inactive); in [4] it was 2.58 (inactive); in experiment [5], 2.24 (inactive); in [6], 1.01 (inactive); in [7], -1.5. Moreover, the z-score in [8] was 2.31 (inactive); in [9], 0.862 (inactive); in experiment [10], 1.3; in [11] it was -0.477; in [12] it was 0.788; in [13], -0.776. For the same molecule, the z-score was -2.78 in experiment [14]; -2.03 in experiment [15]; -0.605 in experiment [16]; 0.902 (inactive) in experiment [17]; -0.637 in experiment [18]; -1.22 in experiment [19]. Further, in experiment [20], the z-score was 0.504 (inactive). Also, in experiment [2], the composite z-score stood at 0.121.

For `COc1cc2c(cc1OC)CN(C(=O)[C@H]1[C@@H]3C(=O)O[C@@H](c4ccccc4)[C@@H](c4ccccc4)N3[C@@H](c3ccc(O)cc3)[C@]13C(=O)Nc1ccc(C#CCNC(N)=O)cc13)CC2`, the z-score in experiment [1] was 0.595 (inactive); in experiment [3] it was 0.342 (inactive); in experiment [4], 0.137 (inactive); in [5], -0.518 (inactive); in experiment [6], 0.335 (inactive); in [7] it was 0.152. Also, the z-score in experiment [8] was 0.47 (inactive); in experiment [9], 0.732 (inactive); in experiment [10] it was 0.56; in experiment [11], -0.697; in experiment [12] it was 0.448; in experiment [13] it was 0.148. In addition, the z-score is 0.703 in experiment [14]; 0.168 in experiment [15]; -1.31 in experiment [16]; 0.635 (inactive) in experiment [17]; 0.22 in experiment [18]; -0.222 in experiment [19]. In addition, in [20], the z-score was -0.0437 (inactive). In experiment [2], this molecule yielded a composite z-score of 0.075.
